Measured values as given in PubChem BioAssay AID1159580 (chemical genetic matrix, 2015).
Screen size: about 5,500 compounds; about 2,000 (36%) were called active. About 18% were inconclusive and are not listed. The list shows a part of the results. Values without a mark were called inactive. No stated cut-off is given here; in the data, active means normalized growth mostly below about 0.91 (no sharp cut-off); inconclusive means no clear call, values can overlap the other calls; inactive means mostly above about 0.92.

Test: chemical genetic growth profiling, strain panel (AID 1159580);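 further: tested at 20 µM; growth read once vehicle control cultures reached saturation at 30 °C; 1 = growth at the plate median or of vehicle wells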
Conditions: growth OD

**Q.** For `CCOP(=S)(OCC)SCn1c(=O)oc2cc(Cl)ccc21`, which normalized growth (S. cerevisiae deletion strains, locus YJR043C, strain POL32, stronger effect = lower value) is on record?
**A.** 1.01

**Q.** What about the normalized growth (S. cerevisiae deletion strains, locus YJR075W, strain HOC1, stronger effect = lower value) of the same compound?
**A.** 0.995

**Q.** What about the normalized growth (S. cerevisiae deletion strains, locus YKL009W, strain mrt4, stronger effect = lower value) of the same compound?
**A.** 0.98

**Q.** And the normalized growth (S. cerevisiae deletion strains, locus YKL068W, stronger effect = lower value)?
**A.** 1

**Q.** What about the normalized growth (S. cerevisiae deletion strains, locus YKL085W, strain MDH1 (second series), stronger effect = lower value) of the same compound?
**A.** 0.989

**Q.** And the normalized growth (S. cerevisiae deletion strains, locus YKL085W, strain MDH1, stronger effect = lower value)?
**A.** 0.989

**Q.** What about the normalized growth (S. cerevisiae deletion strains, locus YKL160W, strain elf1, stronger effect = lower value) of the same compound?
**A.** 0.968

**Q.** And the normalized growth (S. cerevisiae deletion strains, locus YKL190W, strain CNB1, stronger effect = lower value)?
**A.** 1.01

**Q.** What about the normalized growth (S. cerevisiae deletion strains, locus YKR001C, strain vps1, stronger effect = lower value) of the same compound?
**A.** 0.982

**Q.** And the normalized growth (S. cerevisiae deletion strains, locus YKR026C, strain gcn3, stronger effect = lower value)?
**A.** 0.947

**Q.** What about the normalized growth (S. cerevisiae deletion strains, locus YKR091W, strain srl3, stronger effect = lower value) of the same compound?
**A.** 0.963

**Q.** What about the normalized growth (S. cerevisiae deletion strains, locus YLL001W, strain dnm1, stronger effect = lower value) of the same compound?
**A.** 0.967

**Q.** What about the normalized growth (S. cerevisiae deletion strains, locus YLL026W, stronger effect = lower value) of the same compound?
**A.** 0.954

**Q.** And the normalized growth (S. cerevisiae deletion strains, locus YLL041C, strain sdh2, stronger effect = lower value)?
**A.** 0.954

**Q.** And the normalized growth (S. cerevisiae deletion strains, locus YLR027C, strain aat2, stronger effect = lower value)?
**A.** 0.954

**Q.** What about the normalized growth (S. cerevisiae deletion strains, locus YLR039C, strain RIC1, stronger effect = lower value) of the same compound?
**A.** 0.97

**Q.** And the normalized growth (S. cerevisiae deletion strains, locus YLR058C, strain SHM2, stronger effect = lower value)?
**A.** 1

**Q.** And the normalized growth (S. cerevisiae deletion strains, locus YLR102C, strain apc9, stronger effect = lower value)?
**A.** 0.995

**Q.** And the normalized growth (S. cerevisiae deletion strains, locus YLR221C, strain rsa3, stronger effect = lower value)?
**A.** 0.964

**Q.** And the normalized growth (S. cerevisiae deletion strains, locus YLR258W, strain gsy2, stronger effect = lower value)?
**A.** 0.93

**Q.** What about the normalized growth (S. cerevisiae deletion strains, locus YLR262C, strain YPT6 (second series), stronger effect = lower value) of the same compound?
**A.** 0.8 (active)

**Q.** What about the normalized growth (S. cerevisiae deletion strains, locus YLR262C, strain YPT6, stronger effect = lower value) of the same compound?
**A.** 0.969

**Q.** What about the normalized growth (S. cerevisiae deletion strains, locus YLR268W, strain sec22, stronger effect = lower value) of the same compound?
**A.** 0.987

**Q.** What about the normalized growth (S. cerevisiae deletion strains, locus YLR320W, strain mms22, stronger effect = lower value) of the same compound?
**A.** 0.942

**Q.** And the normalized growth (S. cerevisiae deletion strains, locus YLR330W, strain CHS5, stronger effect = lower value)?
**A.** 0.985

**Q.** What about the normalized growth (S. cerevisiae deletion strains, locus YLR342W, strain FKS1 (second series), stronger effect = lower value) of the same compound?
**A.** 1.05

**Q.** What about the normalized growth (S. cerevisiae deletion strains, locus YLR342W, strain FKS1, stronger effect = lower value) of the same compound?
**A.** 0.93

**Q.** What about the normalized growth (S. cerevisiae deletion strains, locus YLR357W, strain rsc2, stronger effect = lower value) of the same compound?
**A.** 0.949

**Q.** What about the normalized growth (S. cerevisiae deletion strains, locus YLR370C, strain arc18, stronger effect = lower value) of the same compound?
**A.** 0.962

**Q.** What about the normalized growth (S. cerevisiae deletion strains, locus YLR371W, strain rom2, stronger effect = lower value) of the same compound?
**A.** 1

**Q.** What about the normalized growth (S. cerevisiae deletion strains, locus YLR384C, strain iki3, stronger effect = lower value) of the same compound?
**A.** 0.971

**Q.** What about the normalized growth (S. cerevisiae deletion strains, locus YLR418C, strain cdc73, stronger effect = lower value) of the same compound?
**A.** 0.97

**Q.** What about the normalized growth (S. cerevisiae deletion strains, locus YML016C, strain PPZ1, stronger effect = lower value) of the same compound?
**A.** 0.996

**Q.** What about the normalized growth (S. cerevisiae deletion strains, locus YML032C, strain rad52, stronger effect = lower value) of the same compound?
**A.** 0.998

**Q.** What about the normalized growth (S. cerevisiae deletion strains, locus YML120C, strain ndi1, stronger effect = lower value) of the same compound?
**A.** 0.965

**Q.** And the normalized growth (S. cerevisiae deletion strains, locus YML124C, strain tub3, stronger effect = lower value)?
**A.** 0.991

**Q.** What about the normalized growth (S. cerevisiae deletion strains, locus YMR058W, strain fet3, stronger effect = lower value) of the same compound?
**A.** 0.966

**Q.** What about the normalized growth (S. cerevisiae deletion strains, locus YMR078C, strain ctf18, stronger effect = lower value) of the same compound?
**A.** 0.989

**Q.** And the normalized growth (S. cerevisiae deletion strains, locus YMR125W, strain sto1, stronger effect = lower value)?
**A.** 0.961

**Q.** And the normalized growth (S. cerevisiae deletion strains, locus YMR129W, stronger effect = lower value)?
**A.** 0.949

**Q.** And the normalized growth (S. cerevisiae deletion strains, locus YMR205C, strain PFK2, stronger effect = lower value)?
**A.** 0.895

**Q.** What about the normalized growth (S. cerevisiae deletion strains, locus YMR223W, strain ubp8, stronger effect = lower value) of the same compound?
**A.** 0.998

**Q.** And the normalized growth (S. cerevisiae deletion strains, locus YMR231W, strain pep5, stronger effect = lower value)?
**A.** 0.973

**Q.** And the normalized growth (S. cerevisiae deletion strains, locus YMR263W, strain SAP30, stronger effect = lower value)?
**A.** 1

**Q.** And the normalized growth (S. cerevisiae deletion strains, locus YMR307W, strain GAS1, stronger effect = lower value)?
**A.** 1.03

**Q.** And the normalized growth (S. cerevisiae deletion strains, locus YNL067W, strain RPL9B, stronger effect = lower value)?
**A.** 0.993

**Q.** What about the normalized growth (S. cerevisiae deletion strains, locus YNL071W, strain lat1, stronger effect = lower value) of the same compound?
**A.** 0.91 (active)

**Q.** And the normalized growth (S. cerevisiae deletion strains, locus YNL128W, strain TEP1, stronger effect = lower value)?
**A.** 0.989

**Q.** What about the normalized growth (S. cerevisiae deletion strains, locus YNL153C, strain GIM3, stronger effect = lower value) of the same compound?
**A.** 0.994

**Q.** What about the normalized growth (S. cerevisiae deletion strains, locus YNL209W, strain ssb2, stronger effect = lower value) of the same compound?
**A.** 0.983

**Q.** And the normalized growth (S. cerevisiae deletion strains, locus YNL233W, strain BNI4, stronger effect = lower value)?
**A.** 0.995

**Q.** What about the normalized growth (S. cerevisiae deletion strains, locus YNL248C, strain rpa49, stronger effect = lower value) of the same compound?
**A.** 0.966

**Q.** And the normalized growth (S. cerevisiae deletion strains, locus YNL250W, strain rad50, stronger effect = lower value)?
**A.** 0.993

**Q.** What about the normalized growth (S. cerevisiae deletion strains, locus YNL271C, strain bni1, stronger effect = lower value) of the same compound?
**A.** 0.992

**Q.** What about the normalized growth (S. cerevisiae deletion strains, locus YNL298W, strain CLA4, stronger effect = lower value) of the same compound?
**A.** 0.997

**Q.** What about the normalized growth (S. cerevisiae deletion strains, locus YNL307C, strain MCK1, stronger effect = lower value) of the same compound?
**A.** 0.991

**Q.** And the normalized growth (S. cerevisiae deletion strains, locus YNL322C, strain KRE1 (second series), stronger effect = lower value)?
**A.** 0.958

**Q.** And the normalized growth (S. cerevisiae deletion strains, locus YNL322C, strain KRE1, stronger effect = lower value)?
**A.** 1

**Q.** What about the normalized growth (S. cerevisiae deletion strains, locus YNR049C, strain mso1, stronger effect = lower value) of the same compound?
**A.** 0.961

**Q.** What about the normalized growth (S. cerevisiae deletion strains, locus YNR052C, strain pop2, stronger effect = lower value) of the same compound?
**A.** 0.992

**Q.** What about the normalized growth (S. cerevisiae deletion strains, locus YOL006C, strain TOP1, stronger effect = lower value) of the same compound?
**A.** 0.981

**Q.** And the normalized growth (S. cerevisiae deletion strains, locus YOL012C, strain htz1)?
**A.** 1.68

**Q.** What about the normalized growth (S. cerevisiae deletion strains, locus YOL147C, strain pex11, stronger effect = lower value) of the same compound?
**A.** 0.996

**Q.** What about the normalized growth (S. cerevisiae deletion strains, locus YOR001W, strain rrp6, stronger effect = lower value) of the same compound?
**A.** 0.969

**Q.** And the normalized growth (S. cerevisiae deletion strains, locus YOR061W, strain CKA2, stronger effect = lower value)?
**A.** 0.985

**Q.** And the normalized growth (S. cerevisiae deletion strains, locus YOR069W, strain VPS5, stronger effect = lower value)?
**A.** 1

**Q.** And the normalized growth (S. cerevisiae deletion strains, locus YOR070C, strain gyp1, stronger effect = lower value)?
**A.** 0.961

**Q.** What about the normalized growth (S. cerevisiae deletion strains, locus YOR080W, strain dia2, stronger effect = lower value) of the same compound?
**A.** 0.961

**Q.** And the normalized growth (S. cerevisiae deletion strains, locus YOR083W, strain WHI5, stronger effect = lower value)?
**A.** 0.961

**Q.** And the normalized growth (S. cerevisiae deletion strains, locus YOR106W, strain vam3, stronger effect = lower value)?
**A.** 0.963

**Q.** And the normalized growth (S. cerevisiae deletion strains, locus YOR136W, strain idh2, stronger effect = lower value)?
**A.** 0.999

**Q.** And the normalized growth (S. cerevisiae deletion strains, locus YOR144C, strain elg1, stronger effect = lower value)?
**A.** 0.982

**Q.** And the normalized growth (S. cerevisiae deletion strains, locus YOR184W, strain ser1, stronger effect = lower value)?
**A.** 0.978

**Q.** And the normalized growth (S. cerevisiae deletion strains, locus YOR265W, strain rbl2, stronger effect = lower value)?
**A.** 0.952

**Q.** And the normalized growth (S. cerevisiae deletion strains, locus YOR270C, strain vph1, stronger effect = lower value)?
**A.** 0.963

**Q.** What about the normalized growth (S. cerevisiae deletion strains, locus YOR290C, strain snf2, stronger effect = lower value) of the same compound?
**A.** 0.963

**Q.** What about the normalized growth (S. cerevisiae deletion strains, locus YOR316C, strain cot1, stronger effect = lower value) of the same compound?
**A.** 0.991

**Q.** And the normalized growth (S. cerevisiae deletion strains, locus YPL051W, strain arl3, stronger effect = lower value)?
**A.** 0.953

**Q.** What about the normalized growth (S. cerevisiae deletion strains, locus YPL055C, strain LGE1, stronger effect = lower value) of the same compound?
**A.** 0.981

**Q.** And the normalized growth (S. cerevisiae deletion strains, locus YPL078C, strain atp4, stronger effect = lower value)?
**A.** 0.962

**Q.** What about the normalized growth (S. cerevisiae deletion strains, locus YPL106C, strain sse1, stronger effect = lower value) of the same compound?
**A.** 0.994

**Q.** What about the normalized growth (S. cerevisiae deletion strains, locus YPL240C, strain hsp82, stronger effect = lower value) of the same compound?
**A.** 0.948

**Q.** And the normalized growth (S. cerevisiae deletion strains, locus YPL241C, strain CIN2, stronger effect = lower value)?
**A.** 0.994

**Q.** What about the normalized growth (S. cerevisiae deletion strains, locus YPR119W, strain clb2, stronger effect = lower value) of the same compound?
**A.** 0.99

**Q.** What about the normalized growth (S. cerevisiae deletion strains, locus YPR141C, strain kar3, stronger effect = lower value) of the same compound?
**A.** 0.993

**Q.** And the normalized growth (S. cerevisiae deletion strains, locus YPR163C, strain tif3, stronger effect = lower value)?
**A.** 0.993

**Q.** What about the normalized growth (S. cerevisiae deletion strains, locus YPR167C, strain met16, stronger effect = lower value) of the same compound?
**A.** 0.984

**Q.** And the normalized growth (S. cerevisiae deletion strains, strain wtn01, stronger effect = lower value)?
**A.** 0.99

**Q.** What about the normalized growth (S. cerevisiae strains, strain wild type, stronger effect = lower value) of the same compound?
**A.** 0.993
